Reference: PubChem BioAssay (NCI)
This is part of a sample that, as a whole, favours compounds with a hit. Of some 83,000 tested, about 20% had one in any assay.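 For each line, cells grew in 96-well plates with the test compound present at a single concentration for 48 hours.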 A number with no mark means an inactive call. Active and inactive are the calls of the source.

What follows are compounds tested on LOX IMVI melanoma (assay: NCI-60 one-dose screen, 48 h (100 = growth as untreated, 0 = no growth, -100 = all killed)). Conditions: 10 µM unless noted.
Description: Growth inhibition of the LOX IMVI human tumor cell line is measured as a screen for anti-cancer activity. Cells are grown in 96 well plates and exposed to the test compound for 48 hours. Compounds are tested at a single concentration, which is 10^-5 M for most compounds. The reported endpoint is percent growth (GI% or GIPRCNT), where numbers from 0 - 100% represent growth inhibition, and numbers from -100% - 0 represent cell death. For example, a value of 40 represents 60% growth inhibition. A value of 0 means no net growth occurred over the course of the experiment. A value of -40 indicates 40% of cells at the beginning of the experiment died by the end of the experiment. A value of -100 means all cells are dead at the end of the experiment.
NCI-60 Human Tumor Cell Lines Screen was performed using the standard one-dose NCI protocol, which is described in more detail at https://dtp.cancer.gov/discovery_development/nci-60/default.htm.
Compounds with GIPRCNT values below 10 were considered active. Activity score was based on GIPRCNT using the following formula: […]
Score is 0 for GIPRCNT values of 100 or above, 50 for GIPRCNT values of 0, and 100 for GIPRCNT values of -100.

SMILES | growth
Cc1ccccc1COc1ccc(-c2ccnn2-c2ccc(Cl)cc2)cc1 | 64.3%
C=C1c2nc3ccccc3n2C=C(c2ccc(Cl)cc2)N1Cc1ccc(OC)cc1 | 87.5%
CC/C=C\C[C@H](O)C/C=C1/C(=O)C=C[C@@]1(C)C/C=C\CCCC(=O)OC | 94.3%
CCn1c(Cc2ccccc2Nc2c(Cl)cccc2Cl)nnc1SCC(=O)NN1C(=O)/C(=C/c2cc(OC)c(O)c(OC)c2)SC1=S | 26.8%
O=c1ccccc(-c2ccc(-c3ccco3)cc2)c1O | 8.59% (active)
CN1CCN(c2nc(NCCCCNc3ccnc4cc(Cl)ccc34)c3ccccc3n2)CC1 | 2.66% (active)
CN1CCN(c2ccc(Nc3c4ccccc4nc4ccccc34)cc2)CC1 | 105%
CC1=C[C@H]2c3c(c(O)c(O)c4oc5c(C)cccc5c(=O)c34)[C@H](c3cc(O)c(O)c4oc5c(C)cccc5c(=O)c34)[C@H]2C(C)(C)C1 | -85.8% (active)
CC(=O)Oc1ccc(Cl)cc1CN(C(C)=O)C1CCCCC1 | 114%
COc1ccc(C(=O)c2sc3nc(C)cc(C)c3c2N)cc1OC | 96.5%
COc1cc2nc(N3CCCC3)nc(NCCc3ccccc3)c2cc1OC | -74.8% (active)
CC(C)(O)c1cn(CCCCN2C(=O)C(=O)c3ccccc32)nn1 | 91.6%
O=C1c2ccccc2C(=O)c2c1ccc1[nH]c(-c3cccs3)nc21 | 79.2%
COc1ccc(C(=O)/C=C/c2cccnc2Nc2cc(OC)c(OC)c(OC)c2)cc1 | -26% (active)
Cc1ccc2oc(=O)cc(C3c4ccc([nH]4)C(c4cc(=O)oc5ccc(C)cc45)c4ccc([nH]4)C(c4cc(=O)oc5ccc(C)cc45)c4ccc([nH]4)C(c4cc(=O)oc5ccc(C)cc45)c4ccc3[nH]4)c2c1 (stereo not given) | -70.6% (active)
O=C(N=Nc1c(O)[nH]c2ccccc12)c1cc(-c2ccccc2)on1 | 95.9%
Cc1cc(N2CCN(C)CC2)nc(NC2CCCC(Nc3ccnc4cc(Cl)ccc34)C2)n1 (stereo not given) | -81.8% (active)
CCOC(=O)c1sc(Nc2ccc(Cl)cc2)nc1C | 9.91% (active)
CCCCCC(=O)Oc1ccc(/C(=C(\C)c2ccc(OC)cc2)c2ccc(OCCN3CCCCC3)cc2)cc1 | 33.5%
COc1cc(/C=C/C(=O)Nc2cccnc2Nc2ccc(F)cc2)cc(OC)c1OC | 100%

SMILES | growth
O=C(N/N=C/c1c[nH]c2ccccc12)c1cc(-c2ccccc2)on1 | 56.3%
CC(=O)O[C@H]1CC[C@]2(C)[C@H]3CC=C4[C@@H]5CC(C)(C)CC[C@]5(C(=O)NCCNCCNCCN)CC[C@@]4(C)[C@]3(C)CC[C@H]2C1(C)C | -98.9% (active)
O=C1Nc2c(ccc(Cl)c2Cl)/C1=C\c1ccc(C(F)(F)F)cc1 | 67%
NC(=NCCCC1(c2ccccc2)CCCC1)Nc1ccc(Cl)cc1 | -50% (active)
CC[C@]1(O)C[C@@H]2CN(CCc3c([nH]c4ccccc34)[C@@](C(=O)OC)(c3cc4c(cc3OC)N(C)[C@H]3[C@@](O)(C(N)=O)[C@H](O)[C@]5(CC)[C@@H]6C[C@@H]6CN6CC[C@]43[C@@H]65)C2)C1 | 18.3%
COc1ccc(CN2c3ccccc3Sc3ccccc32)c(C(F)(F)F)c1 | 54.7%
CCCOc1ccc2nc(NC(=O)OC)[nH]c2c1 | 24.4%
Cn1c(NCCc2ccc(O)c(O)c2)nc2c1c(=O)n(Cc1ccc(Cl)c(Cl)c1)c(=O)n2C | 86.5%
COC(=O)[C@]12CCC(C)(C)C[C@H]1[C@H]1C(=O)C[C@@H]3[C@@]4(C)c5c([nH]c6ccccc6c5=O)C(C)(C)[C@@H]4CC[C@@]3(C)[C@]1(C)CC2 | 58.3%
COc1cc2nc(N3CCCC3)nc(NCc3ccccc3)c2cc1OC | 10%
COc1ccc2cc(-c3nn(-c4ccc(C(=O)O)cc4)cc3CO)ccc2c1 | 101%
COc1ccc(/C=C(\C#N)C(=O)Nc2cccc(Nc3nc(SC)nc(-c4cccc([N+](=O)[O-])c4)c3C#N)c2)cc1OC | 97.6%
O=C1/C(=C/c2ccc3c(c2)OCO3)SC(=S)N1CCc1ccc(O)cc1 | 91.3%
COc1cc(-c2nn(C)nc2-c2cc3ccccc3s2)cc(OC)c1OC | 38.3%
COc1ccc(S(=O)(=O)N2CCN(C)CC2)cc1NC(=O)c1[nH]c(C)c2c1CCCCC2=O | 29.6%
COc1ccc2nc(NC(=O)CSc3nnc4n3S(=O)(=O)c3ccccc3N4c3ccccc3)sc2c1 | 85.5%
CCCCCCN(CCCCCC)C(=N)c1ccnc2ccccc12 | 30%
COc1ccc(S(=O)(=O)N2CCCCC2)cc1NC(=O)c1[nH]c(C)c2c1CCCCC2=O | -56.6% (active)
NC(N)=N/N=C(/c1ccccc1)c1ccc(F)cc1 | 18.6%
O=C1/C(=C/c2ccc(OCCCOc3ccc(Cl)cc3)cc2)N=C2SCCCN12 | 68.3%
